Measured values reported in PubChem BioAssay (NCI).
Compounds without any hit were thinned out: in the full panel of roughly 83,000, 20% have a hit.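 Percent growth is the endpoint: 0 to 100 indicates growth inhibition (40 means 60% inhibition), 0 means no net growth, and negative values indicate cell death.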 Values without a mark were called inactive. The source made the active and inactive calls. Rule for the calls: active = growth percent below 10; inactive = the rest.

These molecules were tested on MDA-MB-231 breast (assay: NCI-60 one-dose screen, 48 h (100 = growth as untreated, 0 = no growth, -100 = all killed)). Conditions: 10 µM unless noted.

SMILES	growth
Cc1nn(-c2ccccc2)c(Oc2ccc(Cl)cc2)c1/C=N\N=c1/sc2ccccc2n1C	79%
CC(C)Sc1nc(NNC(N)=S)c(C#N)c(-c2ccc(F)cc2)n1	98%
NC(=O)c1ccc[n+](Cc2ccc(Cl)cc2Cl)c1	103%
CCCCCCCC/C=C\CCCCCCCCOc1ccccc1CC(=O)NCC[N+](C)(C)C	72.9%
O=C1Nc2ccccc2/C1=C/c1cn(C(=O)c2ccc(Cl)cc2)c2ccccc12	77.7%
O=C1/C(=C\c2cccnc2)SC(=S)N1CCc1ccc(O)cc1	47.1%
COc1ccc(C2C(c3nn[nH]n3)=C(N)Oc3c2ccc2ccccc32)cc1 (stereo not drawn)	31.5%
COc1ccc(NC(=O)CSc2nnc(-c3cc(-c4ccc(S(N)(=O)=O)cc4)nc4ccccc34)n2-c2ccccc2)cc1	72.8%
COc1ccc(-c2csc(C3=C(O)CN(C(C)C)C3=N)n2)cc1OC	81.1%
Cn1cc(-c2csc(-c3ccccc3)n2)c2cccnc21	-42.7% [100 µM] (active)
CCN1CCN(c2cc(C)nc(NCc3cc(Nc4ccnc5cc(Cl)ccc45)ccc3F)n2)CC1	26.4%
C#CCOc1nc(C)cc(C)c1C#N	94.5%
Cc1cc(O)c(C2=NN(c3ccc(S(N)(=O)=O)cc3)C(c3ccccc3Cl)C2)cc1Cl (stereo not drawn)	20%
N#Cc1c(-c2cccc(Cl)c2)cc(-c2cccc(Cl)c2)[nH]c1=O	90.5%
N=c1sc(Cc2ccc(Cl)cc2)cn1CC(=O)c1ccc(F)cc1	79.7%
COc1cc(CCC[P+](c2ccccc2)(c2ccccc2)c2ccccc2)cc2c1OCO2	29%
CCCCc1ccc(Nc2ccc(Nc3ccc(CCCC)cc3S(=O)(=O)O)c3c2C(=O)c2ccccc2C3=O)c(S(=O)(=O)O)c1	83.1%
COc1ccc2occ(C3=C(c4c[nH]c5ccccc45)C(=O)N(O)C3=O)c2c1	69%
CC1(C)OC2C(CO[Si](C)(C)C(C)(C)C)OC(n3c(I)c(C#C[Si](C)(C)C)c(=O)[nH]c3=O)C2O1 (stereo not drawn)	98%

SMILES	growth
Cc1ccc(S(=O)(=O)NCC[C@@H]2C[C@H]2c2cc3ccccc3s2)cc1	92.5%
NC[C@H](O)c1ccc(O)c(O)c1	78.8%
C=C(C)[C@@H]1CC[C@]2(C(=O)NC3CCCCC3)CC[C@]3(C)[C@H](CC[C@@H]4[C@@]5(C)CCC(=O)C(C)(C)[C@@H]5CC[C@]43C)[C@@H]12	87.4%
N=C1CCC(=N)c2c1c(O)c1ccccc1c2O	89.6%
COC(=O)[C@]12CC[C@@H](C)[C@H](C)[C@@H]1C1=CC[C@@H]3[C@@]4(C)C(C=O)=C[C@@](C)(COC(C)=O)[C@@H]4C(=O)C[C@@]3(C)[C@]1(C)CC2	46.8%
COc1cc(/C=N/Nc2ncc(-c3cc4cc5c(cc4o3)OCO5)s2)cc(OC)c1OC	46.5%
OC(c1cccc(-n2ccc(C(F)(F)F)n2)c1)c1cnccc1NC1CCCCCC1 (stereo not drawn)	-76.4% (active)
COc1ccc(-c2[nH]c(=S)n(C(CC3(C)NCC(=O)N3n3c(-c4ccccc4)cc(C)nc3=S)c3ccc(OC)cc3)c(=O)c2Br)cc1 (stereo not drawn)	79.9%
Cc1ccc(Cl)c(NS(=O)(=O)c2ccc(-c3cnc(C4CC4)o3)cc2)c1	32.5%
O=C(NC(Cc1nnc2n(Cc3ccccc3)c(=O)c3c4c(sc3n12)CCCC4)c1ccc(Cl)cc1)c1ccccc1 (stereo not drawn)	83.2%
Cc1c(O)cc(-c2cnc(N/N=C\c3ccc(Cl)cc3)s2)c(O)c1C	95.4%
CCN(CC)CCn1nc2c3c(cccc3c1=O)-c1ccccc1-2	37.7%
Fc1c[c-]c(-c2ccccn2)c(F)c1.[CH3-].[Pt+2].c1ccc(P(C[PH+](c2ccccc2)c2ccccc2)c2ccccc2)cc1	-59% (active)
CCN1C(=O)N(CC)C2Nn3c(s/c(=C\c4cccc([N+](=O)[O-])c4)c3=O)=NC21 (stereo not drawn)	30.7%
N#C/C(=C/C=C/c1cccc(Cl)c1)S(=O)c1ccccc1 (stereo not drawn)	-57.6% (active)
Oc1c(CN2CCCC2)cc(COCc2ccc(Br)cc2)c2cccnc12	5.06% (active)
O=C(CCCCCCN1CC(=O)N2[C@@H](c3ccccc3Cl)c3[nH]c4ccccc4c3C[C@H]2C1=O)NO	63.1%
COc1ccc(C2CC(c3cccc(OC)c3)=NN2C(=O)c2cc(OC)c(OC)c(OC)c2)cc1 (stereo not drawn)	33.6%
CCc1c2c(nc3ccc(OC(=O)OCc4ccc(B5OC(C)(C)C(C)(C)O5)cc4)cc13)-c1cc3c(c(=O)n1C2)COC(=O)[C@]3(O)CC	17.4%
